Among the data in paper PMC7862700, “An all-to-all approach to the identification of sequence-specific readers for epigenetic DNA modifications on cytosine” are binding signal values, retold here.

Holding throughout (assay): DAPPL (digital affinity profiling via proximity ligation, sequencing); 10 mM Tris-HCl pH 7.5, 50 mM NaCl, 1 mM DTT, 4% glycerol, room temperature, 30 min; GST-TFs on glutathione beads, 16-mer random dsDNA library, 0.1% formaldehyde crosslink after washing; high values mean tight binding
Holding throughout (settings): protein: recombinant; tags: N-terminal GST; dsDNA, one strand shown

One assay addresses T1, FLI1 (Homo sapiens, UniProt Q01543 1-452).
T1 sequence: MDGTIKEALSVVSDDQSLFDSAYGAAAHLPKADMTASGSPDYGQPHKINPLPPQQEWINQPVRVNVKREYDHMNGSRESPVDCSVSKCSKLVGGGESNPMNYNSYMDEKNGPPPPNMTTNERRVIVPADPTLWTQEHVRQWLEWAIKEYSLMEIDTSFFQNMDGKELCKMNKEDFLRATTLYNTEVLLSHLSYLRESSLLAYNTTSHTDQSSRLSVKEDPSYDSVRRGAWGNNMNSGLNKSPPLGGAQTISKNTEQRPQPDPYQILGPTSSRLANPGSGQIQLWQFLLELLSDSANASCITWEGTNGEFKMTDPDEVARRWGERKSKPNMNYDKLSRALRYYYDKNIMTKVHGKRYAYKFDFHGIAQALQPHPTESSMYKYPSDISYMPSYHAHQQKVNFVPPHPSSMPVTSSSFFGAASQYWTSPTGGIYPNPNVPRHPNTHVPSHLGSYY
The procedure, abridged: (§1)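 Yeast served to express human transcription factors as GST fusions, which were then captured on glutathione beads and labelled with DNA barcodes. Pooled with a tag-only sample, they were incubated with 200 nmole of a 16-mer random double-stranded DNA library for 30 min at room temperature in Tris/NaCl/DTT/glycerol buffer, washed, crosslinked with 0.1% formaldehyde, ligated by proximity, amplified by PCR and sequenced. Dividing each hexamer's read frequency for a factor by its frequency for the tag-only sample gives the binding signal.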

The target in a further assay is T2, ELK1 (Homo sapiens, UniProt P19419 1-428).
T2 sequence: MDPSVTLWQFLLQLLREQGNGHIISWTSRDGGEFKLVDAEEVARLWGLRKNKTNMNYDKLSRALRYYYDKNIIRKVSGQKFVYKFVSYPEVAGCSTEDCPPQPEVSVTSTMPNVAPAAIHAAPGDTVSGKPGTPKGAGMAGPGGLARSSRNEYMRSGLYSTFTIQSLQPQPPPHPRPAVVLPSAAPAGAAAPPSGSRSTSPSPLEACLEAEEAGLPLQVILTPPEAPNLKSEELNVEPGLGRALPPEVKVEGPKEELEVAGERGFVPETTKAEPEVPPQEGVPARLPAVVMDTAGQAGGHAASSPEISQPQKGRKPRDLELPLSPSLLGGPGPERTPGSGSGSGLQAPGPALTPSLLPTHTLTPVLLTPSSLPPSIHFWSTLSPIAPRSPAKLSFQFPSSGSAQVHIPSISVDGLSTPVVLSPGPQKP
An outline of the steps:
as §1

Another assay has as its target T3, GABPA (Homo sapiens, UniProt Q06546 1-454).
T3 sequence: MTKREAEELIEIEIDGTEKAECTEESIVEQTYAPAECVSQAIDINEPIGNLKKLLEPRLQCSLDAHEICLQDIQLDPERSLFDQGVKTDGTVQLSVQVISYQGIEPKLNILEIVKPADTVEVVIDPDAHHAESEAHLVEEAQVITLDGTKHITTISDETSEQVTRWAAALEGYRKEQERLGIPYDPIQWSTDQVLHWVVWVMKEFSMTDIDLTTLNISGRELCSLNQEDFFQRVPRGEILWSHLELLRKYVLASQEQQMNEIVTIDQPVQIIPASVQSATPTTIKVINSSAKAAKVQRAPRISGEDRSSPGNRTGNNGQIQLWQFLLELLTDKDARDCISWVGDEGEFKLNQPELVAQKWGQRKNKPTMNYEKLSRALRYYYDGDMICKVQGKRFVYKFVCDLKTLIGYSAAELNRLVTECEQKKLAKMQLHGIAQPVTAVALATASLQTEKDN
An outline of the steps:
as §1

Another assay deals with T4, ERG (Homo sapiens, UniProt P11308 1-479).
T4 sequence: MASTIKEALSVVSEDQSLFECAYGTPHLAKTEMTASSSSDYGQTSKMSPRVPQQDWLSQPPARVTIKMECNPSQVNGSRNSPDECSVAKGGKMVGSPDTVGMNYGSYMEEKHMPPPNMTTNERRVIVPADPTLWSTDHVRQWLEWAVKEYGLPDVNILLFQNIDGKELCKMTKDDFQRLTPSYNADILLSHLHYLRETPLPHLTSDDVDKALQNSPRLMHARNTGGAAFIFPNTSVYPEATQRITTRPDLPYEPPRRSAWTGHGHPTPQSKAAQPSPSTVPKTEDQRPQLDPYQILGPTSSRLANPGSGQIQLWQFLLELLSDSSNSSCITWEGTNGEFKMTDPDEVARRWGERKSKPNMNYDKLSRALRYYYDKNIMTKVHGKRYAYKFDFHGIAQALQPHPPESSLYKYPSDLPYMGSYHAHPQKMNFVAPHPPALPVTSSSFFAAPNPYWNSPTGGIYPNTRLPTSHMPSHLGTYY
The procedure, abridged:
as §1

In the next assay the target is ELF1 (Homo sapiens, UniProt P32519 1-619). An outline of the steps:
as §1

Another assay deals with T5, EHF (Homo sapiens, UniProt Q9NZC4 1-300).
T5 sequence: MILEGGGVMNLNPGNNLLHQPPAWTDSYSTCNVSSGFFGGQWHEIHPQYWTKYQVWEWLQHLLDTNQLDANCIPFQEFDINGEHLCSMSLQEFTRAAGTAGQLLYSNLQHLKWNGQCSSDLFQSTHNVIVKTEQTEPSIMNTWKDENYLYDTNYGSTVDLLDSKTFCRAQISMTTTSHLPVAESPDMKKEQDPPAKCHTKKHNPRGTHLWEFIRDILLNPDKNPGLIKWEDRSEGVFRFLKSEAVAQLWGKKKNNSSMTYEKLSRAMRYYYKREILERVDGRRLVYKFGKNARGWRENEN
The procedure, abridged:
as §1

For the next assay, the target named is SPI1 (Homo sapiens, UniProt P17947 1-270). The procedure, abridged: as §1
For a further assay, the target named is SPIB (Homo sapiens, UniProt Q01892 1-262). The procedure, abridged: as §1
SPIB, sequence (Q01892 whole entry): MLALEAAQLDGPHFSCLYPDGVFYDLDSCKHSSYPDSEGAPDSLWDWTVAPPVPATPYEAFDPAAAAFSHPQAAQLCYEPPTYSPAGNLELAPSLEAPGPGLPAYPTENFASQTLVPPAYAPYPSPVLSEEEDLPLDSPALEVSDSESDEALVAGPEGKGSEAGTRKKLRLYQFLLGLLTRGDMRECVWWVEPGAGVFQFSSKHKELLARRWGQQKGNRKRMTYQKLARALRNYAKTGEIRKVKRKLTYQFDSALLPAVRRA
The next assay concerns the target T6, ELK3 (Homo sapiens, UniProt P41970 1-407).
T6 sequence: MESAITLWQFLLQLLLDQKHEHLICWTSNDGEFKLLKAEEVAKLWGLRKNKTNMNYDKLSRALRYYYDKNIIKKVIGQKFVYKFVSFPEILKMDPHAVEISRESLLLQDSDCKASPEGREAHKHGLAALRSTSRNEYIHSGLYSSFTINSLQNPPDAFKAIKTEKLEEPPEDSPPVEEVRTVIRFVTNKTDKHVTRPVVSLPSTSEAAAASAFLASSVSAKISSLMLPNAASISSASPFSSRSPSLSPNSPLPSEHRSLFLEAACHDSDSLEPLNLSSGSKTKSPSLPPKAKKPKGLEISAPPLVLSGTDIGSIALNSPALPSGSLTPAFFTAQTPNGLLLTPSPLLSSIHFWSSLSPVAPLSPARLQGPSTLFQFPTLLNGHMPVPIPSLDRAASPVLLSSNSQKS
The procedure, abridged:
as §1

ELF1, sequence (P32519 whole entry): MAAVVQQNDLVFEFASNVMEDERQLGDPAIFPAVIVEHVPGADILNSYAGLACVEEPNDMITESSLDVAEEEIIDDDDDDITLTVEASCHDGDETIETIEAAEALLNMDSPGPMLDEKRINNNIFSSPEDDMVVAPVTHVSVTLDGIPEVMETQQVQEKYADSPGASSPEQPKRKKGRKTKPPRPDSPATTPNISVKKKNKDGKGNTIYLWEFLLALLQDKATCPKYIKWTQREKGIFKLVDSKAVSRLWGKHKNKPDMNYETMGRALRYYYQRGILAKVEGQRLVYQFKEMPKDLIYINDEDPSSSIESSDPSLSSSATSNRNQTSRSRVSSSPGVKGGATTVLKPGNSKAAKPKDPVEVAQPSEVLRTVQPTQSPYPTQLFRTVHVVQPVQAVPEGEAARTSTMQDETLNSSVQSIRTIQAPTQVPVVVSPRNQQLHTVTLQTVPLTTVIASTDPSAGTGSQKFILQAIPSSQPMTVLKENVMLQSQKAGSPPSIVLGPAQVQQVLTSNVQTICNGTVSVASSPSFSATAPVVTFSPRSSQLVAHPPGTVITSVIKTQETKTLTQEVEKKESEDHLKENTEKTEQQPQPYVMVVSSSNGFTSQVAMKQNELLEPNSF

As for TAATGC, the binding signal in the assay with FLI1 is 1.26 fold enrichment (6-mer frequency, TF over GST control); with ELK1, 1.22 fold enrichment (6-mer frequency, TF over GST control); with GABPA, 1.26 fold enrichment (6-mer frequency, TF over GST control); in the assay with ERG it was 1.18 fold enrichment (6-mer frequency, TF over GST control); with ELF1, 1.16 fold enrichment (6-mer frequency, TF over GST control); with EHF it was 1.22 fold enrichment (6-mer frequency, TF over GST control). The binding signal with SPI1 was 1.1 fold enrichment (6-mer frequency, TF over GST control); in the assay with SPIB, 1.24 fold enrichment (6-mer frequency, TF over GST control); in the assay with ELK3, 1.29 fold enrichment (6-mer frequency, TF over GST control).
In the case of AAATGA, the binding signal with FLI1 was 1.23 fold enrichment (6-mer frequency, TF over GST control); in the assay with ELK1, 1.32 fold enrichment (6-mer frequency, TF over GST control); with GABPA, 1.26 fold enrichment (6-mer frequency, TF over GST control); with ERG, 1.3 fold enrichment (6-mer frequency, TF over GST control); with ELF1 it was 1.26 fold enrichment (6-mer frequency, TF over GST control); in the assay with EHF, 1.23 fold enrichment (6-mer frequency, TF over GST control). Also, the binding signal with SPI1 is 1.45 fold enrichment (6-mer frequency, TF over GST control); with SPIB, 1.37 fold enrichment (6-mer frequency, TF over GST control); in the assay with ELK3, 1.26 fold enrichment (6-mer frequency, TF over GST control).
On to CTATAC, for which the binding signal with FLI1 was 1.28 fold enrichment (6-mer frequency, TF over GST control); with ELK1 it was 1.22 fold enrichment (6-mer frequency, TF over GST control); with GABPA it was 1.35 fold enrichment (6-mer frequency, TF over GST control); in the assay with ERG, 1.24 fold enrichment (6-mer frequency, TF over GST control); with ELF1, 1.31 fold enrichment (6-mer frequency, TF over GST control); with EHF, 1.21 fold enrichment (6-mer frequency, TF over GST control). The binding signal in the assay with SPI1 is 1.21 fold enrichment (6-mer frequency, TF over GST control); with SPIB, 1.16 fold enrichment (6-mer frequency, TF over GST control); in the assay with ELK3, 1.21 fold enrichment (6-mer frequency, TF over GST control).
Take TCACTG: the binding signal in the assay with FLI1 is 1.21 fold enrichment (6-mer frequency, TF over GST control); with ELK1, 1.16 fold enrichment (6-mer frequency, TF over GST control); with GABPA it was 1.22 fold enrichment (6-mer frequency, TF over GST control); with ERG, 1.27 fold enrichment (6-mer frequency, TF over GST control); with ELF1, 1.26 fold enrichment (6-mer frequency, TF over GST control); with EHF, 1.18 fold enrichment (6-mer frequency, TF over GST control). Also, the binding signal with SPI1 was 1.15 fold enrichment (6-mer frequency, TF over GST control); in the assay with SPIB, 1.3 fold enrichment (6-mer frequency, TF over GST control); with ELK3, 1.2 fold enrichment (6-mer frequency, TF over GST control).
For the sequence CCGGAT, the binding signal in the assay with FLI1 was 3.23 fold enrichment (6-mer frequency, TF over GST control); in the assay with ELK1, 3.45 fold enrichment (6-mer frequency, TF over GST control); with GABPA it was 2.97 fold enrichment (6-mer frequency, TF over GST control); with ERG, 4.05 fold enrichment (6-mer frequency, TF over GST control); with ELF1, 2.97 fold enrichment (6-mer frequency, TF over GST control); with EHF it was 3.16 fold enrichment (6-mer frequency, TF over GST control). The binding signal with SPI1 is 2.86 fold enrichment (6-mer frequency, TF over GST control); with SPIB, 3.26 fold enrichment (6-mer frequency, TF over GST control); with ELK3, 3.33 fold enrichment (6-mer frequency, TF over GST control).
Turning to ACGTCC, the binding signal in the assay with FLI1 is 1.59 fold enrichment (6-mer frequency, TF over GST control); in the assay with ELK1, 1.58 fold enrichment (6-mer frequency, TF over GST control); in the assay with GABPA it was 1.61 fold enrichment (6-mer frequency, TF over GST control); with ERG, 1.67 fold enrichment (6-mer frequency, TF over GST control); in the assay with ELF1 it was 1.55 fold enrichment (6-mer frequency, TF over GST control); with EHF it was 1.63 fold enrichment (6-mer frequency, TF over GST control). The binding signal in the assay with SPI1 is 1.49 fold enrichment (6-mer frequency, TF over GST control); with SPIB, 1.72 fold enrichment (6-mer frequency, TF over GST control); with ELK3, 1.85 fold enrichment (6-mer frequency, TF over GST control).
Take AACAAT: the binding signal is 1.31 fold enrichment (6-mer frequency, TF over GST control) in the assay with FLI1; 1.29 fold enrichment (6-mer frequency, TF over GST control) with ELK1; 1.32 fold enrichment (6-mer frequency, TF over GST control) with GABPA; 1.28 fold enrichment (6-mer frequency, TF over GST control) with ERG; 1.29 fold enrichment (6-mer frequency, TF over GST control) with ELF1; 1.26 fold enrichment (6-mer frequency, TF over GST control) with EHF. The binding signal with SPI1 was 1.32 fold enrichment (6-mer frequency, TF over GST control); in the assay with SPIB, 1.29 fold enrichment (6-mer frequency, TF over GST control); with ELK3, 1.32 fold enrichment (6-mer frequency, TF over GST control).
